Screens from PubChem BioAssay.
LGR2 inh – blocks bursicon-induced cAMP signaling via Drosophila LGR2 | HEK293 LGR2, CRE-luciferase, bursicon-stimulated, 4 h | inhibition, % at 9.99 µM | 0.35% of 380,000 active | AID 720647;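 active = drop in luminescence signal, shown as inhibition above about 50% in the replicate tests, limit read from the data, passing the limit was not always enough; inconclusive = probably only some replicates passing the limit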;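 also: agonist challenge used bursicon conditioned medium at about half maximal strength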
NR5A2 inv ag – NR5A2 inverse agonism in reporter assay; 0.13% of 360,000 active; AID 602396; O00482; inhibition, % at 3.6 µM; HEK293T StAR-luciferase reporter, LRH-1 transfected, 24 h;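 active = inhibition above the mean inhibition of all tested compounds plus 3 SD, cut at about 73% in these data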;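 also: 0% = DMSO wells and 100% = reporter-only cells lacking LRH-1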
Target sequence (O00482 whole entry, looked up): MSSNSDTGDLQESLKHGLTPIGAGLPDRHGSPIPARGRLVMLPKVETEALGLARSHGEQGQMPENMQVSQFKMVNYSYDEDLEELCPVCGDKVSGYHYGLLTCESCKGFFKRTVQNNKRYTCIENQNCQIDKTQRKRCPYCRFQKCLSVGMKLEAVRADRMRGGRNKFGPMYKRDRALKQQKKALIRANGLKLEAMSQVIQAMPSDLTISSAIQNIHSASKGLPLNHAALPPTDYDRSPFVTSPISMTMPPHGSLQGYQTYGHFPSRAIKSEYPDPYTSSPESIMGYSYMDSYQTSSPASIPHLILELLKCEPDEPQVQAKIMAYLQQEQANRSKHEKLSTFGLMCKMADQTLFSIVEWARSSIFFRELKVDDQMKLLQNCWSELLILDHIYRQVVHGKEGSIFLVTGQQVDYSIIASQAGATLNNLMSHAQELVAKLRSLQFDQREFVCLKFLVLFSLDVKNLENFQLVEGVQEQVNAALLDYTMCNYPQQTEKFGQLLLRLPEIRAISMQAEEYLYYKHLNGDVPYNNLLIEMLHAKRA
NCOA1 inh – inhibitors of human steroid receptor coactivator 1 (SRC1). Q15788. HEK293 GAL4-SRC1 luciferase reporter, luminescence. inhibition, % at 3.6 µM. 0.12% of 360,000 active;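 active = inhibition above the campaign mean plus 3 SD, with each screening campaign given its own cutoff, cut at about 60% in these data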;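 also: 0% = DMSO treated cells and 100% = gossypol at 36 µM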
SRC3 inh – inhibits human SRC3 coactivator; Q9Y6Q9; HEK293 GAL4-SRC3 luciferase reporter, luminescence; inhibition, % at 3.6 µM; 0.17% of 360,000 active; AID 588352;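 active = inhibition above a per-campaign cutoff, the mean of all compounds plus 3 SD, cut at about 60% in these data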;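 also: 0% = DMSO-treated cells and 100% = gossypol-treated cells at 36 µM; higher means less SRC3-driven luciferase light from the GAL4 reporter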
SRC2 inh – human SRC2 (NCOA2) inhibition; Q15596; HEK293 GAL4-SRC2 luciferase reporter, luminescence; inhibition, % at 9 µM; 0.17% of 370,000 active; AID 651957;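 active = inhibition above the mean inhibition of all tested compounds plus 3 SD, set per campaign, cut at about 52% in these data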;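 also: 0% = DMSO treated cells and 100% = cells given Gossypol at 36 µM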
* marks the source's active call; other numbers are inactive results; ? = inconclusive; nt = not tested or not shown. A selection: hits, their analogues and other compounds. The true share with any hit is near 0.45%.

SMILES	LGR2 inh	NR5A2 inv ag	NCOA1 inh	SRC3 inh	SRC2 inh
COc1cc(OC)nc(-n2ncc(Br)c(Br)c2=O)n1	103*	-4	-175	8	-112
Cc1cc(C2=NNC(=NC3CC3)SC2)c(C)n1-c1ccccc1	-4	77*	84*	86*	80*
COCC(=O)N1CC2(C1)CN(Cc1cc(F)ccc1F)[C@H](CO)c1c2c2ccc(OC)cc2n1C	2	nt	nt	nt	nt
CNC(=S)N/N=C/c1ccc(-c2cccc(C(=O)O)c2)o1	65*	-127	-138	-53	-35
CCCCCc1ccc(OCCOCCn2c[n+](C)c3ccccc32)c(CCCCC)c1	nt	38	-35	54	nt
COc1ccc2c3c([nH]c2c1)[C@H](CO)N(C(=O)c1ccc(F)cc1)CC31CN(C(=O)CC2CC2)C1	-13	nt	nt	nt	nt
CCCN1C[C@@H](C)[C@@H](OC)CN(C)C(=O)c2cc(NC(=O)Nc3ccccc3F)ccc2OC[C@H]1C	-3	nt	nt	nt	nt
COc1ccc(-c2csc3ncnc(Nc4ccc(O)cc4)c23)cc1	7	-7	-4	13	10
O=C(N/N=C/c1ccc([N+](=O)[O-])s1)c1ccncc1	nt	44	-3	26	nt
COc1ccc2c3c(n(C)c2c1)[C@@H](CO)N(C(=O)Nc1ccc(F)cc1)CC31CCN(C(=O)CN2CCOCC2)CC1	-12	nt	nt	nt	nt
CCCNC(=O)[C@@H]1[C@@H](CO)[C@@H]2Cn3c(ccc(-c4ccccc4F)c3=O)[C@@H]2N1C	-3	nt	nt	nt	nt
Cc1scc(C(=O)N/N=C/c2ccco2)c1C	nt	-55	-75	-72	-43
O=C(O)c1cccc(-c2noc(-c3cccc(Cl)c3)n2)c1	84*	-137	-107	-119	-53
O=c1[nH]cnc2c1ncn2C1OC(CO)C(O)C1O (stereo unspecified)	-7	-9	4	9	4
O=C(C[C@H]1C=C[C@H](NS(=O)(=O)c2ccccc2)[C@@H](CO)O1)N1CCC(Cc2ccccc2)CC1	10	nt	nt	nt	nt
COCC(=O)N1CC2(CCN(Cc3ccc(Cl)cc3)CC2)c2c([nH]c3cc(OC)ccc23)[C@H]1CO	17	nt	nt	nt	nt
COc1ccccc1N/C=C/c1onc(C)c1[N+](=O)[O-]	73*	-102	-26	-7	-8
COc1cccc(-n2nc(C#N)c(Cl)cc2=O)c1	103*	-2	-56	-8	-126
C(=N\Nc1nc2ccccc2[nH]1)/c1ccc2ncccc2c1	-32	-37	38	-8	19
CCCc1nc(SCC(=O)Nc2ccccc2)c2c(=O)n(C)c(=O)n(C)c2n1	20	21	5	-16	9
Cc1ccc(C(=O)Nc2ccc3c(c2)OCO3)cc1	nt	-80	-100	-43	-4
COc1cccc(S(=O)(=O)N[C@H]2C=C[C@H](CC(=O)NCc3ccncc3)O[C@H]2CO)c1	-12	nt	nt	nt	nt
CCc1cc2c(COC(=O)c3cc(S(=O)(=O)N4CCOCC4)ccc3F)cc(=O)oc2cc1O	59*	-12	-13	8	-2
CC(C)c1ccc(NC(=O)Nc2nc(C(N)c3ccccc3)cs2)cc1 (stereo unspecified)	94*	8	2	5	0
CCCCOC(=O)C1=C(C)NC(=O)NC1c1ccc2c(c1)OCO2 (stereo unspecified)	-1	22	-11	-4	1
SMILES	LGR2 inh	NR5A2 inv ag	NCOA1 inh	SRC3 inh	SRC2 inh
O=C(Nc1ccc(NC(=O)c2ccco2)cc1)c1ccc2c(c1)OCCO2	-22	-28	3	-3	61*
O=C(Nc1cccc(Cl)c1)Nc1nnc(-c2ccncc2)s1	54*	5	43	52	23
O=C(O)C1CC=CCC1C(=O)Nc1ccc2c(c1)OCCO2 (stereo unspecified)	nt	55	40	55	56*
O=C(CN1C(=O)c2ccccc2S1(=O)=O)c1ccc(Cl)cc1Cl	103*	59	55	62*	87*
Cc1ccc2cc(CN(Cc3ccco3)S(=O)(=O)c3c(C)ccc4nsnc34)c(=O)[nH]c2c1	nt	-24	-1	-5	77*
O=[N+]([O-])c1ccc(Sc2cccc[n+]2[O-])c2nonc12	25	90*	89*	84*	93*
O=C(/C=C/c1cccc(Cl)c1)c1ccc([N+](=O)[O-])o1	86*	27	-12	25	13
CN(C)c1ccc(/C=C/c2nc3ccccc3s2)cc1	nt	41	56	64*	54*
